This is a sample that favours compounds with a hit; in the whole collection about 3.5% have one here.
KCNK9 inh – human KCNK9 channel inhibition; Q9NPC2; HEK293 KCNK9, FluxOR thallium flux fluorescence; stronger effect = lower value; B-score at 10 µM; 1.2% of 310,000 active;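 active = ratio B-score over 3 SD below the library mean, with starting fluorescence within 5 SD of its mean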;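 note: negative B-score means less thallium flux so channel inhibition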
KCNK3 block – human KCNK3 channel inhibition, primary screen; CHO-KCNK3 thallium flux, FluxOR fluorescence; stronger effect = lower value; B-score at 10 µM; 0.84% of 340,000 active; AID 602410;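 active = B-score under library mean minus 4 SD, starting fluorescence ratio at most library mean plus 5 SD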;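 note: more negative B-score means stronger inhibition of thallium flux through KCNK3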
TMEM16A inh – mouse TMEM16A channel inhibition, primary screen. HEK293 TMEM16A/YFP iodide influx fluorescence, ionomycin. normalized B-score (activity score, 25-100; higher = stronger inhibition) at 10 µM. 1.2% of 310,000 active. AID 588511;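 active = ratio plate-corrected score three or more library SD toward inhibition, starting fluorescence score within five deviations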;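 note: score derived from kinetic fluorescence span divided by baseline fluorescence per well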
Target sequence (Q8BHY3 whole entry, looked up): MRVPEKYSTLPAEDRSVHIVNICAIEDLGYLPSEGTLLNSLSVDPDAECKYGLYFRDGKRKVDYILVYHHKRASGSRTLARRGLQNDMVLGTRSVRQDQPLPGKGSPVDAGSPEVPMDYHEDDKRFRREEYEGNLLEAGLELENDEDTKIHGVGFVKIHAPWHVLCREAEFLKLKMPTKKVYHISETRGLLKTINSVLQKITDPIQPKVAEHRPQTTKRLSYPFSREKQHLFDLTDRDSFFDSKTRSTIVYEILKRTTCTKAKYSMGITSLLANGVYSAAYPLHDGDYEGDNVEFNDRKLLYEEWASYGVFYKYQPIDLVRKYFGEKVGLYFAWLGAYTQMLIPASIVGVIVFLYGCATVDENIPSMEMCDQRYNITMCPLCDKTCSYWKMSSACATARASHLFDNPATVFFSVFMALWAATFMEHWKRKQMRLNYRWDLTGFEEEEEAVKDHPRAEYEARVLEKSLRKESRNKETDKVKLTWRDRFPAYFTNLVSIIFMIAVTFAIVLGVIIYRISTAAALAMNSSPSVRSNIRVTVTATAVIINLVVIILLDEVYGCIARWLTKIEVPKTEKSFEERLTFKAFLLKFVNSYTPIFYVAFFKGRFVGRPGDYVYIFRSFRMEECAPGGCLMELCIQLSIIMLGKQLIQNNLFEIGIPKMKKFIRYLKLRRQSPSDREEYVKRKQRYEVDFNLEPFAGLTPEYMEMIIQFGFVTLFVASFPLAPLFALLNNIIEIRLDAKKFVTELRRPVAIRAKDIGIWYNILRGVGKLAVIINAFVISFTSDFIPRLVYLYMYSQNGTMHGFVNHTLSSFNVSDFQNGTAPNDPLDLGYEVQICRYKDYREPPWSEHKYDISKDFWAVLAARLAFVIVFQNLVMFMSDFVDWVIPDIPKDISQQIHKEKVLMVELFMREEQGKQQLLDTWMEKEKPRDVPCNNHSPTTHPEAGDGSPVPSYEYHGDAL
ANO1 activ – activates or potentiates the mouse TMEM16A chloride channel. HEK293 TMEM16A/YFP-H148Q/I152L, iodide quench fluorescence; stronger effect = lower value. B-score at 10 µM. 0.3% of 340,000 active. AID 623877;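 active = fluorescence-ratio B-score plate-corrected deviation score at least 3 library SD below zero, with starting fluorescence score within 5 deviations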;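 note: channel opened by trigger with iodide after compound preincubation; score built on the fluorescence ratio of max minus min over baseline; more negative score means more quench and so TMEM16A activation or potentiation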
Kir21 block – Kir2.1 (mouse) channel inhibition | HEK293-Kir2.1, FluxOR thallium flux fluorescence; stronger effect = lower value | 0.85% of 310,000 active | B-score at 10 µM;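 active = fluorescence ratio B-score at or below minus 3 SD of library scores, with starting-brightness B-score within 2 SD, cut at about -4.2 in these data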;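 note: channel flux triggered by added potassium and thallium sulfate stimulus; B-score of peak minus minimum fluorescence over baseline after thallium stimulus; more negative B-score means stronger Kir2.1 block with less thallium influx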
KCNK3 inh conf – human KCNK3 channel inhibition, confirmation assay; shares compounds with KCNK3 block; CHO-KCNK3 thallium flux, FluxOR fluorescence; 0% buffer, 100% carvedilol maximal block; ratio percent of control, % at 10 µM; 99% of 2,400 active;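 active = ratio percent of control, averaged over triplicates, above buffer control mean plus 5 SD, cut at about 64% in these data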;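 note: ratio is the fluorescence rise from min to max over baseline after thallium stimulus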
KCNK3 uninduced – KCNK3 inhibitor counter-screen hit in non-induced cells; shares compounds with KCNK3 block; non-induced KCNK3 parental cells, FluxOR thallium flux; stronger effect = lower value; thallium flux ratio (lower = more inhibition) at 10 µM; 40% of 2,400 active;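 active = thallium flux ratio, averaged over three wells, more than 5 SD below the buffer control mean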;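 note: host cells are CHO cells without KCNK3 induction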
Large screens that a line does not name were inactive (follow-up assays come after a bar, where shown).

CCSc1nnc(-c2cccc(S(=O)(=O)N(CC)CC)c2)n1Cc1ccccc1	KCNK3 block -9.8 | KCNK3 inh conf 93 | KCNK3 uninduced inactive
COc1ccc(NC(=O)CN2CCN(S(=O)(=O)N3CCCCCC3)CC2)cc1	none
CNc1c(NS(=O)(=O)c2ccc(C3CCCCC3)cc2)c(=O)oc2ccccc12	KCNK3 block -9.4 | KCNK3 inh conf 87 | KCNK3 uninduced inactive
COc1cc(/C=C2/SC(=S)N(Cc3ccccc3)C2=O)ccc1O	none
CSCC[C@H](NC(=O)c1ccc(Cl)c(S(=O)(=O)N2CCCC2)c1)c1nc2ccccc2[nH]1	KCNK3 block -11 | KCNK3 inh conf 107 | KCNK3 uninduced inactive
COC(=O)c1sccc1NC(=O)c1ccc(C(C)C)cc1	KCNK3 block -11 | KCNK3 inh conf 100 | KCNK3 uninduced inactive
COc1cc(/C=C2\C(=O)ON=C2c2ccccc2)cc(Cl)c1O	KCNK3 block -8.9, Kir21 block -10 | KCNK3 inh conf 115 | KCNK3 uninduced 0.14
Cc1ccc(S(=O)(=O)N2CCOCC2)cc1C(=O)N1CCC(Cc2ccccc2)CC1	none
NS(=O)(=O)c1ccc(CCNC(=O)Nc2ccc(Cl)c(Cl)c2)cc1	none
CC1=C(C(=O)Nc2cccc(C(=O)NCc3ccccc3C)c2)SCCO1	KCNK9 inh -6.6, KCNK3 block -8.8 | KCNK3 inh conf 100 | KCNK3 uninduced inactive
COc1ccc(CCNc2nc(-c3ccncc3)cs2)cc1OC	none
O=C(c1ccc2c(c1)OCO2)C1CCCN(Cc2cc(F)ccc2-n2cccn2)C1 (stereo not drawn)	none
O=C(CSCc1c(Cl)cccc1Cl)N1CCOCC1	none
CCOc1ccccc1OCCn1ncc2ccc(OC)c(OC)c2c1=O	none
O=C(c1cc(-c2ccc(F)cc2)on1)N1CCCc2ccccc21	none
Fc1ccc(C(c2nnnn2Cc2cccs2)N2CCN(c3ccccc3)CC2)cc1 (stereo not drawn)	KCNK9 inh -7.4, KCNK3 block -10 | KCNK3 inh conf 102 | KCNK3 uninduced inactive
CCN(C(=O)CSc1cc(C)c2ccccc2n1)c1c(N)n(Cc2ccccc2)c(=O)[nH]c1=O	none
CCOC(=O)c1c2c(c(=S)n(-c3ccccc3)c1N)CCC2	KCNK3 block -10 | KCNK3 inh conf 123 | KCNK3 uninduced 0.11
COc1ccc(NC(=O)CN(C)C(=O)C2CCCO2)cc1 (stereo not drawn)	none (no result: KCNK9 inh, TMEM16A inh, Kir21 block)
COc1ccc(NC(=S)N/N=C/c2cccn2Cc2ccc(F)cc2Cl)cc1	none
Cc1nn(-c2cccc(C(F)(F)F)c2)c(=O)c2ccccc12	KCNK3 block -9 | KCNK3 inh conf 114 | KCNK3 uninduced 0.16
Cc1nc(N2CCN(C(=O)c3cccs3)CC2)c2c3c(sc2n1)CCCC3	KCNK3 block -10 | KCNK3 inh conf 92 | KCNK3 uninduced inactive
CCOC(=O)C1=C(c2ccccc2)NC(SCC(=O)Nc2cccc(C)c2)=C(C#N)C1c1ccco1 (stereo not drawn)	KCNK9 inh -6.7, KCNK3 block -8.7 | KCNK3 inh conf 113 | KCNK3 uninduced inactive
O=C(NNC(=O)c1cc(-c2ccccc2)nc2ccccc12)Nc1cccc(Cl)c1	KCNK3 block -9.9, TMEM16A inh 100 | KCNK3 inh conf 115 | KCNK3 uninduced inactive
CNc1ccccc1C(C)(C)c1cc(-c2cccc(Br)c2)no1	KCNK3 block -11 | KCNK3 inh conf 121 | KCNK3 uninduced 0.15
Cc1cc(C)cc(C(=O)N(Cc2ccco2)c2c(N)n(Cc3ccccc3)c(=O)[nH]c2=O)c1	none (no result: KCNK9 inh, TMEM16A inh, Kir21 block)
CCc1ccc(NC(=O)CN(c2ccccc2)S(=O)(=O)N(C)C)cc1	KCNK3 block -10 | KCNK3 inh conf 103 | KCNK3 uninduced inactive
Cc1cccc(N=c2oc3cc(O)ccc3cc2C(N)=O)c1	KCNK3 block -8.8 | KCNK3 inh conf 113 | KCNK3 uninduced inactive
N#CC1=C(SCc2ccccc2)NC(=O)CC1c1cccc(O)c1 (stereo not drawn)	none
CCn1cc(C(=O)OCC(=O)NCc2ccc3c(c2)OCO3)c(=O)c2ccc(C)nc21	none
COC(=O)[C@@H]1C[C@@H]2CC[C@@H](O)C[C@@H]2N1Cc1ccccc1OS(=O)(=O)c1ccc(C)cc1	none
CCOc1ccccc1NC1=C(Cl)C(=O)N(Cc2ccccc2)C1=O	KCNK3 block -8.8 | KCNK3 inh conf 117 | KCNK3 uninduced 0.15
Cc1cccn2c(=O)c(/C=C(\C#N)S(=O)(=O)c3ccccc3)c(N3CCN(Cc4ccccc4)CC3)nc12	KCNK3 block -10 | KCNK3 inh conf 108 | KCNK3 uninduced inactive
O=C(c1ccccc1)N1CCOC(O)(c2ccccc2)C1c1ccccc1 (stereo not drawn)	none (no result: KCNK9 inh, TMEM16A inh, Kir21 block)
O=C(NNC(=O)c1ccc(SCC2CCCO2)c([N+](=O)[O-])c1)c1ccc(F)cc1 (stereo not drawn)	none
COC(=O)C(Cc1csc2ccc(Cl)cc12)NC(=O)c1ccc(Cl)cc1 (stereo not drawn)	KCNK3 block -10 | KCNK3 inh conf 140 | KCNK3 uninduced 0.14
CS(=O)(=O)N1CCN(c2ccc([N+](=O)[O-])c(NCc3cccnc3)c2)CC1	none
C/C(N)=C(/C#N)C(=O)COC(=O)Cc1coc2cc(C)ccc12	none
COc1ccc(/C=C(/NC(=O)c2ccc(OC)c(OC)c2)C(=O)NCCCn2ccnc2)cc1	none
COC(=O)c1ccc(Oc2ccc(S(=O)(=O)N3CCCCC3)cc2N)cc1	none
O=c1c2ccccc2nc(SCc2nc3ccccc3s2)n1Cc1ccco1	KCNK3 block -12 | KCNK3 inh conf 127 | KCNK3 uninduced 0.15
Cc1noc(C)c1COc1cccc(C(=O)Oc2ccc3c(c2)OCO3)c1	KCNK3 block -8.8 | KCNK3 inh conf 96 | KCNK3 uninduced inactive
COc1ccc(-n2ccc(=O)c3c2CCCC3=O)cc1	none
COc1ccccc1NC(=O)C(C)N(C)Cc1ccc(Cl)s1 (stereo not drawn)	KCNK9 inh -6.9 | KCNK3 inh conf 107 | KCNK3 uninduced 0.16
CCOc1cc(/C=C2\C(=O)ON=C2c2ccccc2)cc(Br)c1O	KCNK3 block -8.8, Kir21 block -7.3 | KCNK3 inh conf 135 | KCNK3 uninduced 0.098
CCCCN(CCCC)S(=O)(=O)c1ccc(SCC(=O)OCC)c([N+](=O)[O-])c1	none
c1ccc2oc(-c3csc(N4CCOCC4)n3)cc2c1	none
Cc1ccc(C(=O)Nc2cccc(-c3nc4ncccc4o3)c2)cc1	KCNK3 block -10 | KCNK3 inh conf 90 | KCNK3 uninduced inactive
C/C=C/c1ccc(OCCCCOc2c(OC)cccc2OC)c(OC)c1	none

Screens (PubChem)
